HCMV antiviral: inhibitors of human cytomegalovirus. HFF cells, HCMV-luciferase reporter, 72 h; stronger effect = lower value. activity change, negative = inhibition, % at 57.5 µM. 4.5% of 410,000 active. AID 1259415; in the data active = activity change below about -60%; inconclusive = no clear call, values can overlap the other calls; inactive = above about -39%; note: % is set by controls: 0 for no effect and ±100 for the full control effect
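Cell-based, HFFs, 1000 cells/well, 16 h 37C; cpds in DMSO + HCMV-luc, MOI 1 PFU/cell; 72 h 37C; OneGlo luminescence after 5 min RT; norm. to buffer vs Salinomycin 10uM.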
SARS PLP yeast: SARS-CoV PLP inhibition in yeast. S. cerevisiae expressing SARS-CoV PLpro, growth rescue. Potency, µM (doses to about 32.9 µM), for inactives: top-dose activity, positive = growth rescue, hits mostly activators. 0.19% of 330,000 active. AID 485353; calls by dose curve; note: potency is the fitted concentration of half-maximal effect; 0% is about no effect; nearly all actives have a fitted effect of over 55% in size
Pf growth 48h: inhibits P. falciparum growth in the first generation, 48 h | Potency, µM (titrated, usually from 28.7 µM), inactives show at the highest dose activity change, negative = inhibition, most hits filed as inhibitors | 5.9% of 310,000 active | P. falciparum luciferase growth in erythrocytes, 48 h; note: potency is the fitted concentration of half-maximal effect; % is set by controls: 0 for no effect and ±100 for the full control effect
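Luciferase-expressing P. falciparum in infected erythrocytes (2% hematocrit, 0.1% parasitemia final) in RPMI 1640/0.5% Albumax were exposed to compound for 48 hours at 37 C, 5% CO2; growth read as luminescence.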
Sm TGR inh: blocks Schistosoma mansoni thioredoxin glutathione reductase; Q962Y6; purified TGR, DTNB reduction, TNB absorbance 405 nm; Potency, µM (highest dose often 114 µM), for inactives: at the highest dose activity change, negative = inhibition, actives largely listed as inhibitors; 3% of 360,000 active; note: potency is the fitted concentration of half-maximal effect; % is set by controls: 0 for no effect and ±100 for the full control effect; nearly all actives have a fitted effect of over 60% in size
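First, TGR (20 nM dispensed) and NADPH were mixed with compound. Second, a 15 min room-temperature incubation followed. Third, further NADPH and then DTNB were added to start the reaction. Finally, TNB absorbance was monitored kinetically.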
Pf growth 96h: inhibits malaria parasite growth, 96 h | P. falciparum luciferase reporter growth, 96 h | Potency, µM (series often up to 28.7 µM), without a hit: at the top dose activity change, negative = inhibition, hits mostly inhibitors | 6.9% of 320,000 active | AID 504834; note: potency is the fitted concentration of half-maximal effect; % is set by controls: 0 for no effect and ±100 for the full control effect
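Luminescence readout: decreased luciferase signal marks inhibited growth of reporter-expressing P. falciparum in infected red cells (2% hematocrit, 0.05% parasitemia final), exposed to compound two generations (96 h, 37 C, 5% CO2).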
HCV inhibitor: inhibitors of hepatitis C virus infection. Huh7.5.1 HCVcc-Cre infection, luciferase reporter, 44 h. Potency, µM (titrated, usually from 41.8 µM), inactives show at the highest dose activity change, negative = inhibition, actives largely listed as inhibitors. 3.4% of 340,000 active; note: potency is the fitted concentration of half-maximal effect; % is set by controls: 0 for no effect and ±100 for the full control effect
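Luciferase read-out (15 sec integration) after a 15 min room-temperature substrate step quantifies HCVcc-Cre infection. Cells, 1,000 per well, had compound added 4 h post-plating, then virus at ~0.5 moi, and were cultured 44 h.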
* hit, by the source's call; u = inconclusive; x = no result shown; [ ] = remark or other dose. Rows were chosen to be rich in hits. Some 15% of all compounds tested hit in one or more screens of this group. Unless noted, calls come from the whole dose curve; as a rule, active = well fitted curve in the direction sought with a large enough effect; inconclusive = small, poorly fitted or top-dose-only effect, or another doubt; inactive = no such curve, though single readings can be large; an effect the other way counts as inactive or inconclusive.

SMILES	HCMV antiviral	SARS PLP yeast	Pf growth 48h	Sm TGR inh	Pf growth 96h	HCV inhibitor
COc1ccc(-c2[nH]c3ccccc3c2SCCNC(=O)c2cc3ccccc3oc2=O)cc1	11	7%	-19%	-8%	9.3µM*	5%[8.37 µM]
Cc1cc(Nc2cccc(C(F)(F)F)c2)nc2ccc(NC(=O)c3cccc(Cl)c3)cc12	-104*	x	x	0%	x	x
CC1=CC(C)(C)n2c(O)c(C3=NC(=S)NC3=O)c3cc(OC(=O)c4cccc5ccccc45)cc1c32	-72*	3%	-12%	9%	0%	u
COc1ccc2nc(-c3ccco3)c(-c3ccco3)nc2c1	30	4%	x	3.5µM*	17%	u
COc1ccc(O[C@H]2C=C[C@@H](c3ccccc3)O[C@@H]2COC(=O)CC/C(C)=N/O[C@@H](C)CN2CCCCc3nc(C)c(C)cc32)cc1	x	-5%	5.9µM*	-26%	8.3µM*	-6%[8.37 µM]
CN(C)S(=O)(=O)c1ccc(Cl)c(NC(=O)CSc2nc3c(cc2C#N)C(=O)CC(C)(C)C3)c1	u	10%	u	-1%	u	-6%
COCCCN(C(C)=O)c1nc(-c2ccccc2)cs1	68	-6%	72%	4%	u	13µM*
CCCCn1c(N)c(N(CC(C)C)C(=O)c2cccs2)c(=O)[nH]c1=O	-1	-1%	-11%	5%	0%	10%
COc1ccc(OC)c(-c2csc(NC(=O)CSc3nnnn3C)n2)c1	1	-8%	-19%	-1%	13%	4%
C/C(=N\Nc1nc(N2CCCCCC2)nc(N2CCCCCC2)n1)c1ccccc1	-66*	-6%	u	-1%	-10%	u
COc1ccc(C2=CSC3=C(C(=O)c4cccc(S(=O)(=O)N(C)C)c4)CCN23)cc1	20	-7%	x	1µM*	8.3µM*	-20%
O=C(Nc1ccc(N2CCOCC2)c(Cl)c1)c1ccccc1Cl	-36	0%	66%	17%	u	u
COc1cc(/C=C2\SC(=O)N(CCN)C2=O)ccc1OS(=O)(=O)c1cc(C)ccc1C	u	-3%	-1%	4%	-25%	13µM*
CCCc1[nH]nc2c1C(c1cc(OC)cc(OC)c1)C(C#N)=C(N)O2 (configuration not stated)	-3	1%	x	25µM*	-1%	-22%
CCOc1ccccc1-n1c(CN2CCN(C(=O)c3ccco3)CC2)nc2ccccc2c1=O	-105*	-3%	u	25µM*	u	1%
NC(=O)c1cc(Sc2ccccc2)nc2ccccc12	-38	x	x	x	x	-16%
COc1cc(C2CC(=O)Oc3c(C(CCN4CCCC(C)C4)c4ccc(N(C)C)cc4)c(OC)cc(OC)c32)cc(OC)c1OC (configuration not stated)	16	-4%	13µM*	-15%	u	16%
Cc1ccc(C(=O)Nc2nc(-c3ccco3)c(-c3ccco3)s2)o1	13	3%	u	4.5µM*	10%	u
CCOC(=O)C1CCN(CC(=O)c2c(C)n(C)c3ccc(OC)cc23)CC1	3	1%	15%	-24%	4%	-14%
CN(C)CCCCCCN(C)C	-6	x	3%	x	-8%	x
CN(C)c1ccc(N2C(=O)CC(Nc3ccc(N4CCOCC4)cc3)C2=O)cc1 (configuration not stated)	71	4%	20%	u	-18%	7%
COc1cccc(OCC(O)CN2CCC(CN3C(=O)c4cccc5cccc(c45)C3=O)CC2)c1 (configuration not stated)	-65*	2%	u	-6%	u	u
CC(=O)c1ccc(OCc2cc(C(=O)N3CCCCCCC3)no2)cc1	21	-3%	-10%	-8%	13µM*	-21%
Cc1ccc(C)c(C(=O)CSc2nc3cc(C(=O)NC4CCCC4)ccc3c(=O)n2CC2CCCO2)c1 (configuration not stated)	6	x	x	1%	x	x
Oc1ccc(Cl)cc1	-14	0%	-1%	x	-16%	44%
CCC(=O)N/N=C/c1ccc(OS(=O)(=O)c2ccccc2)cc1	104	3%	10µM*	-19%	u	-4%
COc1ccccc1/C=C/C(=O)N1CCN(S(=O)(=O)c2cccs2)CC1	27	1%	x	x	x	-21%

Bioassay records as filed in PubChem.
